Assay outcomes: PubChem BioAssay, National Center for Advancing Translational Sciences (NCATS)
Pf Dd2 growth: qHTS Primary assay for Inhibitors of Plasmodium falciparum Dd2 growth in vitro | Potency, µM (top dose mostly 28.9 µM), for inactives: at the top dose activity, negative = inhibition, usual class: inhibitors | P. falciparum Dd2 growth, SYBR Green, 72 h | hit rate 4.3% among 120,000; active means well fitted inhibition curve with a large enough effect;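 further: plate controls were DMSO vehicle for no effect and reference drug for full effect; nearly all actives have a fitted effect of over 65% in size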
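Readout: SYBR Green fluorescence, 485 nm excitation, 535 nm emission, after ~16 h lysis at 37C. Before that, Dd2-infected red cells (2.5% hematocrit) grew 72 h with compound, 29 uM top final concentration.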
* hit, by the source's call; i = inactive; [ ] = another dose, or the depositor's remark. This is one part of a sample in which hits are shown more often than they occur. Potency means the concentration at half of the fitted maximal effect.

SMILES	Pf Dd2 growth
O=C(NCCc1noc(C2CC2)n1)NC1CCCC1	-23%
COc1ccc(-c2cnc3n2CC(C(=O)N2CCOCC2)CC3)cc1 (stereo not drawn)	-4%
COC1CN(C2CCN(C(=O)CC(C)C)CC2)C12CCOCC2 (stereo not drawn)	-21%
COc1cccc(CNC(=O)CN2C(=O)NC3(CCOCC3)C2=O)c1OC	16%
CCOC(=O)N1CCN(C(=O)c2ccc3c(c2)N(Cc2ccccc2F)C(=O)c2ccccc2S3=O)CC1 (stereo not drawn)	i
COc1ccc2c(CNCc3ccc(C)o3)c(C(=O)O)n(Cc3ccccc3)c2c1	-16%
O=C1CCN(CC2CC2)CCCC(c2nc(-c3cccnc3)no2)CCN1 (stereo not drawn)	i
Cc1cc(NC(=O)c2ccc3c(c2)N(C)C2CCCCN2C3=O)ccc1F (stereo not drawn)	-8%
O=C(NCCN1CCCCC1)c1ccc(-c2ccc(N3CCCCC3)nc2)cc1	-17%
CCCC1(CO)CCCN(Cc2nc(C)no2)C1 (stereo not drawn)	-10%
CNC(=O)CCn1ncc2cc(OC3CCc4cccc(-c5ccc(O)c(F)c5)c43)ccc21 (stereo not drawn)	i
COc1ccc(C2C(C(=O)Nc3ccc(Cl)cc3)=C(C)Nc3nc(SCc4cccc(C)c4)nn32)cc1OC (stereo not drawn)	8%
Cc1cc2nc3n(c(=O)c2n1CC(=O)NCCC1=CCCCC1)CCC3	i
O=C(NC1CCCCC1)C1CN(C(=O)c2ccccc2Br)CC12CCOCC2 (stereo not drawn)	-3%
COc1ccc(-c2cc3ncc(C(=O)c4cc([N+](=O)[O-])ccc4O)cn3n2)cc1	-4%
Cc1ccc(C)c(NC2=C(c3ccc(C(F)(F)F)cc3)C(=O)c3ccccc32)c1	1.4µM*
N#Cc1cccc(C(=O)NC2CCN(c3cc(-c4ccc(F)cc4)[nH]n3)C2)c1 (stereo not drawn)	-12%
Cc1cnc(CC2CCN(S(=O)(=O)c3ccc4c(c3)CCC4)C2)n1CC1CC1 (stereo not drawn)	-16%
O=C(NC(=O)c1ccccc1)Nc1ccc(-n2nc(C(F)(F)F)cc2C(F)(F)F)cc1	-5%
O=C(CCC1CCN(S(=O)(=O)c2ccc(F)cc2)CC1)N1CCc2ccccc2C1	-15%
CCc1ccc(NC(=O)N2CCC(N3CC4CC(C3)[C@H]3CCCC(=O)N3C4)CC2)cc1 (stereo partly drawn)	-6%
CCn1cnnc1CC1CCN(C(=O)Nc2ccccc2)C1 (stereo not drawn)	i
CC1CCCCN1Cc1nc2c(c(=O)n(C)c(=O)n2C)n1Cc1ccc(Br)cc1 (stereo not drawn)	16%
COc1cc(C(=O)Nc2ccc(Cl)c(-c3nc4ncccc4o3)c2)cc(OC)c1OC	-5%
O=S(=O)(NCC1(COc2cnccn2)C[C@@H](O)[C@@H](O)C1)c1ccc(Cl)cc1 (stereo partly drawn)	-28%
SMILES	Pf Dd2 growth
Cc1ccc(S(=O)(=O)c2cn(Cc3ccccc3)c3cc(N4CCCC4)c(F)cc3c2=O)cc1	6.3µM*
CCS(=O)(=O)N1CCCC(Cc2ncc(C)n2Cc2ccc(F)cc2)C1 (stereo not drawn)	1.8µM*
CC(C)NC(=O)[C@@H]1C[C@@H](N)CN1C(=O)c1cccc(C#CC(C)(C)O)c1	-10%
N#Cc1ccc(C(=O)Nc2ccc3c(N4CCCCC4)ncnc3c2)cc1	8.9µM*
Cc1nc(N2CCOCC2)c2c(C(=O)N3CCN(c4ccccc4)CC3)c(C)oc2n1	32%
Cc1cc(C)cc(NC(=O)C2CCCN2S(=O)(=O)c2cccc3nsnc23)c1 (stereo not drawn)	3.2µM*
O=[S+]([O-])(c1cccnc1)c1nnn2c1nc(NC1CCCC1)c1ccccc12	-1%
Cc1cn(CC(=O)NC(c2nnc3n2CCNCC3)C(C)C)c(=O)[nH]c1=O (stereo not drawn)	28%
CC(C)(C)C(=O)NC1CCN(c2nc3ncccc3o2)CC1	-16%[44.1 µM]
COc1ccccc1CNC1(Cc2cc(C(C)(C)C)on2)COC1	-9%[44.1 µM]
Cc1cc2nc(N(Cc3cccnc3)C(=O)c3ccc(Cl)s3)sc2cc1C	45%
COc1ccc(NC(=O)C2=C(C)Nc3c(C(=O)Nc4ccc(C)cc4)cnn3C2c2cccc(Cl)c2)cc1 (stereo not drawn)	3.2µM*
COc1cccc(CN2CCNC(=O)C2CC(=O)N2CCC(O)CC2)c1OC (stereo not drawn)	-9%
COc1ccc(-c2cnc([C@@H]3COCCN3)[nH]2)cc1	i
Cc1ccc(C(=O)NC(C(=O)N2CCCC2)C2CCN(C(=O)CC(C)C)CC2)cc1 (stereo not drawn)	-7%
Cc1ccc(C)c(N2CCN(CCCNC(=O)c3cnn(-c4ccc(F)cc4)c3C3CCN(C(=O)OC(C)(C)C)CC3)CC2)c1	1.3µM*
CN(C)C(=O)CN1CCCc2nc(C3CC3)ncc2C1=O	33%
CC(C)N1CC2CCC(C1)N2Cc1cccc(Cl)c1	-5%[44.1 µM]
COCCN1CCCN(C(=O)c2cc(C)ccc2C)c2ccccc21	10µM*
COc1ccccc1-c1nc2cnccn2c1NCCC(=O)Nc1cc(F)ccc1F	i
COCCNC(=O)C[C@@H]1O[C@H](Cn2cc(CN(C)Cc3ccccc3)nn2)[C@@H](O)[C@H]1O	i
CC1Oc2ccc(NC(=O)COc3ccccc3)cc2CN(Cc2ccccc2)C1=O (stereo not drawn)	i
Cc1ccc(CN2C(=O)OC(c3cccc(NC(=O)c4ccccc4)c3)C2C(=O)NCCC(C)C)cc1 (stereo not drawn)	7.1µM*
CCC[C@@H]1CN(CCC(=O)NCc2cccc(Cl)c2)C[C@H]1C(=O)O	-3%
COc1cccc2sc(N(Cc3cccnc3)C(=O)c3ccc(S(=O)(=O)N(C)C)cc3)nc12	-21%
SMILES	Pf Dd2 growth
COc1cc(CN2CCC3(CCNCC3)C2)cc(OC)c1OC	-4%
O=C(c1ccc(F)cc1)N1CCC(Oc2cccnc2)C1 (stereo not drawn)	12%
COc1ccc(CC(=O)Nc2ccc3ncnc(N4CCCC4)c3c2)c(Cl)c1	-7%
COC[C@H]1C[C@@H](NC(=O)c2cnccn2)[C@H](O)[C@@H]1O	-6%[44.1 µM]
Cc1cnc(C(=O)NC2C[C@H]3CC[C@@H](C2)N3C(=O)c2ccc(Br)o2)cn1 (stereo partly drawn)	i
CNC(=O)[C@@H]1C[C@@H](O)CN1C1CCN(C(=O)c2ccc3ccccc3n2)CC1	20%
CN1C[C@H](NC2CCC2)CCC[C@@H](C(=O)NC2CCOCC2)CC1=O	-3%[44.1 µM]
COc1ccc(-c2ccc3nnc(CNC(=O)c4sccc4C)n3n2)cc1	5%
O=c1cc(-c2ccccc2)c2cc(Cl)c3c(c2o1)CN(Cc1ccccc1)CO3	13µM*
O=C(Nc1ccccc1)[C@H]1CN2CCC1C[C@@H]2Cn1cc(C2(O)CCCCC2)nn1 (stereo partly drawn)	i
COc1ccccc1C(=O)N1CCC2(CC1)c1nccn1-c1ccccc1CN2CC(C)C	0.89µM*
COc1ccc(CN2C(=O)[C@@H]3C[C@@H](O)CN3C3(CN(Cc4cccs4)C3)C2=O)cc1	i
CCCSC1=NC2(CCN(C(=O)NC3CCCCC3)CC2)N=C1c1ccc(Cl)cc1	7%
CCOC(=O)CCNC(=O)N1CCC(Oc2ncccc2C(=O)N2CCOCC2)C1 (stereo not drawn)	-3%
COc1cc(C2c3c(oc4ccc(C)cc4c3=O)C(=O)N2Cc2ccccc2)ccc1O (stereo not drawn)	-23%
